Rows were chosen to be rich in hits. Some 19% of all compounds tested hit in one or more screens of this group.
TDP1 cell noCPT: qHTS for Inhibitors of human tyrosyl-DNA phosphodiesterase 1 (TDP1): qHTS in cells in absence of CPT. AID 686978, 2013. Potency, µM (top dose mostly 46.2 µM), inactives show at the highest dose activity change, negative = growth inhibition, hits mostly inhibitors. hit rate 15% among 420,000. DT40 Tdp1-/- hTDP1 cells, no CPT, ATP luminescence, 48 h; note: potency is the fitted concentration of half-maximal effect; % is set by controls: 0 for no effect and ±100 for the full control effect; nearly all actives have a fitted effect of over 55% in size
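Chicken DT40 Tdp1-/- cells complemented with human TDP1, screened without camptothecin (DMSO vehicle only), 400 cells/well. Compounds pin-transferred, cells incubated at 37 °C for at least 48 hr. Growth read as ATP-dependent luminescence (CellTiter-Glo, 30 min at RT).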
DT40 TDP1 CPT: DT40-hTDP1 cell growth loss with CPT; chicken DT40 Tdp1-/-;hTDP1 cells + 20 nM CPT, ATP luminescence, 48 h; Potency, µM (top dose mostly 46.2 µM), for the others: at the top dose activity change, negative = growth inhibition, usual class: inhibitors; hit rate 12% among 420,000; note: potency is the fitted concentration of half-maximal effect; % is set by controls: 0 for no effect and ±100 for the full control effect; nearly all actives have a fitted effect of over 55% in size
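Cell growth measured by CellTiter-Glo luminescence after a minimum 48 h, 37 C compound exposure with 20 nM CPT in Tdp1-knockout DT40 cells stably expressing hTDP1, seeded 400/well; qHTS titration format.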
IL-1B inflam inh: blocks inflammasome-driven IL-1 beta release; THP-1 LPS/ATP IL-1B secretion, AlphaLISA, 16 h; stronger effect = lower value; activity change, % at 57.5 µM; hit rate 4.7% among 360,000; in the data active = activity change below about -50%; inconclusive = mostly about -30% to -49%; note: % is set by controls: 0 for no effect and ±100 for the full control effect
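THP-1 cells pretreated 1 hr with compounds (up to 57.5 uM final), then stimulated with LPS (250 ng/mL final) plus ATP (1.25 mM final); secreted IL-1B measured by AlphaLISA after 16 hr, decreased signal indicating inhibition.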
SW480 rerep: inducers of DNA re-replication in SW480 colon cancer cells. SW480 DNA re-replication, Hoechst DNA content imaging, 48 h. Potency, µM (titrated, usually from 46.1 µM), for inactives: top-dose re-replication activation, usual class: activators. hit rate 1.8% among 340,000. AID 624297; note: potency is the fitted concentration of half-maximal effect; % of control where 0% means no effect; nearly all actives have a fitted effect of over 55% in size
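First, 250 cells per well were seeded. Next, compound or vehicle (23 nL) was pinned in, plates sat 48 hr at 37 C. Finally Hoechst was added for 40 min before fluorescence scanning.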
MCF10A rereplic: induces DNA re-replication in MCF 10a normal breast cells; MCF 10A DNA re-replication, Hoechst nuclear intensity, 48 h; Potency, µM (titrated, usually from 46.1 µM), for inactives: top-dose activity, positive = re-replication, hits mostly activators; hit rate 2.9% among 350,000; note: potency is the fitted concentration of half-maximal effect; % of control where 0% means no effect; nearly all actives have a fitted effect of over 50% in size
BCR signal inh: inhibitors of chronic active B-cell receptor signaling. hit rate 0.05% among 340,000. Potency, µM (top dose mostly 46.1 µM), for inactives: top-dose activity change, negative = inhibition, most hits filed as inhibitors. ABC-DLBCL IkBa-CBG/CBR reporter, luminescence ratio, 4 h; active = well fitted inhibition curve with a large enough effect in the signal ratio, with a control signal flat, not every such curve was filed as active; inconclusive = small, poorly fitted or top-dose-only effect, or effect the other way, or a change in a side signal; the % refers to the signal ratio;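 note: potency is the fitted concentration of half-maximal effect; plate controls were basal doxycycline-induced cells for no effect and cells given 10 µM MG132 for full effect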
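TMD8 human ABC-DLBCL cells with doxycycline-inducible IκBα–green luciferase fusion and unfused red luciferase, in 0.5% FBS medium; compounds up to 46 uM, 4 h at 37C. Green/red luminescence ratio, filter-overlap corrected, fitted to concentration-response curves.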
* = called active by the depositor; ? = inconclusive; / = not tested or not shown; [ ] = another dose, or the depositor's remark. Unless noted, calls come from the whole dose curve; as a rule, active = well fitted curve in the direction sought with a large enough effect; inconclusive = small, poorly fitted or top-dose-only effect, or another doubt; inactive = no such curve, though single readings can be large; an effect the other way counts as inactive or inconclusive.

SMILES	TDP1 cell noCPT	DT40 TDP1 CPT	IL-1B inflam inh	SW480 rerep	MCF10A rereplic	BCR signal inh
COc1ccc(N(C)S(=O)(=O)c2cccc(C(=O)N3CCN(Cc4ccc5c(c4)OCO5)CC3)c2)cc1	18µM*	23µM*	-68*	2%	?	2%
CCOC(=O)/C(=N\Nc1cc(Cl)ccc1Cl)N1CCN(CC)CC1	?	21µM*	6	1%	?	?
CCCCCCCCCCCCCC(=O)OCC(COP(=O)([O-])OCC[N+](C)(C)C)OC(=O)CCCCCCCCCCCCC (stereo unspecified)	0%	5%	/	-1%	1%	/
O=C1NC(=O)[C@H]2[C@@H]1[C@@H]1C=C[C@H]2C1	0%	9%	/	/	/	/
O=c1n(Cc2ccc([N+](=O)[O-])cc2)c2ccccc2c2nc(-c3ccccc3)nn12	?	7.3µM*	/	/	/	11%
Cn1c2c(c(=O)n(C)c1=O)C1(C(=O)Nc3ccccc31)C(C#N)=C(N)O2 (stereo unspecified)	?	15µM*	-21	-2%	0%	?
CC(C)c1ccc(N(CC(=O)NC2CCCC2)C(=O)CCC(=O)Nc2nccs2)cc1	-17%	-30%	-22	-6%	24%	-1%
O=[N+]([O-])c1cc(-c2ccccc2)cc([N+](=O)[O-])c1O	18µM*	?	20	2%	?	/
CCCc1cc(=O)[nH]c(SCC(=O)N2c3ccccc3CC2C)n1 (stereo unspecified)	8%	-4%	11	-2%	4%	0%
O=C1c2ccccc2-n2c1nc1ccccc1c2=O	1.3µM*	1.3µM*	-5	1.2µM*	8%	24%
O=[N+]([O-])c1ccccc1CNCCCCCO	3%	4%	31	4%	1%	-2%
CN(C)S(=O)(=O)c1cccc(C(=O)N(Cc2ccc(F)cc2)Cc2ccco2)c1	?	?	-10	2%	3%	?
COc1ccc(C2CC(c3ccccc3OC(=O)/C=C/c3ccccc3)=NN2C(C)=O)cc1 (stereo unspecified)	?	-26%	9	-5%	3%	1%
O=S1(=O)N[C@@H](Cc2ccccc2)COc2cc(N3CCC[C@@H]3CO)ccc21	16µM*	?	67	/	/	/
COC(=O)c1ccc(-c2noc(CN(Cc3nccn3C)C(C)C)n2)cc1	?	13µM*	20	0%	13%	-7%
CCN(CCn1cccn1)C(=O)c1cc(COc2cc(C)ccc2C)on1	?	18µM*	10	36%	3%	7%
C[C@@H]1CN([C@H](C)CO)C(=O)CCCn2cc(nn2)CO[C@H]1CN(C)C(=O)Nc1ccc(F)cc1	1%	-3%	-7	/	/	/
Cc1cc(N2CCN(S(=O)(=O)c3ccc(Cl)cc3)CC2)c2ccccc2n1	21µM*	23µM*	-64*	-8%	-6%	0%
COc1ccc(Nc2nc(C)cc(C)c2C(N)=O)cc1OC	-17%	-1%	18	-45%[1.84 µM]	-22%	?
COc1cccc(-n2nc(-c3ccnn3-c3cccc(Cl)c3)c(=O)n(C)c2=O)c1	16µM*	23µM*	?	2%	3%	9%
CCC(C(=O)NC(C)(C)C)N(C(=O)Cn1nnc(-c2ccccc2F)n1)c1cccc2c1CCCC2 (stereo unspecified)	18µM*	?	-9	-3%	18%	-6%
COc1ccc(OC)c(N2Cc3ccccc3C2)c1	?	?	-8	-3%	?	?
CCC1=Nc2cc(C(=O)NC3CCC(C)CC3)ccc2Sc2ccc(C)cc21 (stereo unspecified)	0.65µM*	1.3µM*	/	/	/	/
COc1ccc(NS(=O)(=O)c2cc(NC(=O)c3ccccc3F)ccc2N2CCCC2)cc1	?	?	-23	3%	5%	?
Cc1ccc(NC(=O)C2CCCN2S(=O)(=O)c2ccc3c(c2)n(C)c(=O)c(=O)n3C)cc1C (stereo unspecified)	-14%	-16%	6	-2%	0%	2%

Screens as filed in PubChem BioAssay.
